Several values for one entry are separate records, joined by “and”; a condition that tells them apart may be missing. Identical values can stand only once. Records with an inconclusive call do not appear. Some structures have more than one record in an assay (separate samples or runs), and their calls can disagree. Activity calls are given as the source filed them. The calls were made as follows, unless noted: active = hit-call score of the fitted dose curve at least 0.9, where 1 is the maximum; inactive = score below 0.9.
Columns and labels:
[1] = read-out: Interleukin-8 (IL8), CXCL8 (gene 3576); experiment: BSK_3C_IL8: BioMAP Diversity Plus: 3C Assay for Interleukin-8 (IL8) Biomarker Activity (AID 2283020); settings: primary human endothelial cells (HUVEC); actives raise or lower the signal
Summary of the method: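 HUVEC, 3C stimulation; 24 h compound exposure; IL-8 read by ELISA; gain or loss of signal fitted relative to DMSO control.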

[2] = read-out: Monokine induced gamma interferon (MIG), CXCL9 (gene 4283); experiment: BSK_3C_MIG: BioMAP Diversity Plus: 3C Assay for Monokine induced gamma interferon (MIG) Biomarker Activity (AID 2283021); settings: primary human endothelial cells (HUVEC); actives raise or lower the signal
Summary of the method: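 HUVEC, 3C system; 24 h chemical exposure; MIG by ELISA; bidirectional fit vs DMSO baseline.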

[3] = target: human Vitamin D Receptor (VDR), VDR (gene 7421) (UniProt P11473); experiment: ATG_VDR_TRANS: Attagene TRANS-FACTORIAL HepG2 Assay for human Vitamin D Receptor (VDR) (AID 2283022; active = hit-call score of the fitted dose curve at least 0.9, where 1 is the maximum)
Summary of the method: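 Multiplexed TRANS reporter in HepG2; 24 h treatment; reporter mRNA by RT-PCR plus capillary electrophoresis; upregulation scored relative to DMSO.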

[4] = BSK_3C_SRB: Viability Assessment in the BioMAP Diversity Plus: 3C Assay (AID 2283023); settings: primary human endothelial cells (HUVEC);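 also: fitted both ways against DMSO so a hit may be signal rise or drop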
Summary of the method: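 Overt cytotoxicity is gauged in parallel confluent HUVEC cultures by SRB total-protein staining at the time of biomarker measurement, 24 h after dosing. Gain or loss of signal is fitted versus DMSO.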

[5] = read-out: Matrix Metallopeptidase 1 (MMP1), MMP1 (gene 4312); experiment: BSK_BE3C_MMP1: BioMAP Diversity Plus: BE3C Assay for Matrix Metallopeptidase 1 (MMP1) Biomarker Activity (AID 2283024); settings: primary human bronchial epithelial cells; actives raise or lower the signal
Summary of the method: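 ELISA read-out of MMP1 in human lung bronchial epithelial primary cultures, 24 h post-dose; bidirectional curve fit vs DMSO baseline, gain or loss of signal scored.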

[6] = BSK_4H_SRB: Viability Assessment in the BioMAP Diversity Plus: 4H Assay (AID 2283027); settings: primary human endothelial cells (HUVEC);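 also: cells exposed to compound for 24 h before staining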;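 as to AC50: curves fitted both ways versus DMSO so AC50 may be loss or gain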
Summary of the method: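 Cytotoxicity readout: sulforhodamine B (0.1%) staining of total protein after 10% TCA fixation, measured at 560 nm in human umbilical vein endothelium at 24 h. DMSO set the baseline; fitting was bidirectional.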

[7] = BSK_BE3C_SRB: Viability Assessment in the BioMAP Diversity Plus: BE3C Assay (AID 2283028); settings: primary human bronchial epithelial cells;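 also: measured 24 h after chemical dosing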;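 as to AC50: fitted both ways so AC50 may mark signal gain or loss versus DMSO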
Summary of the method: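 SRB total-protein staining (0.1%, after TCA fixation) of chemically dosed human bronchial epithelial primary cells at 24 h; DMSO serves as the negative control for bidirectional curve fitting.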

[8] = read-out: Thrombomodulin, THBD (gene 7056); experiment: BSK_3C_Thrombomodulin: BioMAP Diversity Plus: 3C Assay for Thrombomodulin Biomarker Activity (AID 2283029); settings: primary human endothelial cells (HUVEC); actives raise or lower the signal
Summary of the method: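 HUVEC, 3C conditions; compound 24 h; thrombomodulin by ELISA; bidirectional curve fit vs DMSO baseline; parallel SRB total-protein staining for cytotoxicity.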

[9] = read-out: Urokinase-type plasminogen activator receptor (uPAR), PLAUR (gene 5329); experiment: BSK_4H_uPAR: BioMAP Diversity Plus: 4H Assay for Urokinase-type plasminogen activator receptor (uPAR) Biomarker Activity (AID 2283030); settings: primary human endothelial cells (HUVEC); actives raise or lower the signal
Summary of the method: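 Endpoint derived via bidirectional curve fitting against DMSO baseline; readout was ELISA detection of uPAR on umbilical vein endothelial cells at 24 h post-treatment, with SRB-stained parallel cultures assessing cytotoxicity.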

[10] = read-out: Vascular endothelial growth factor receptor 2 (Homo sapiens) (UniProt P35968); experiment: BSK_4H_VEGFRII: BioMAP Diversity Plus: 4H Assay for Vascular endothelial growth factor receptor 2 (VEGFR2) Biomarker Activity (AID 2283031); settings: primary human endothelial cells (HUVEC); actives raise or lower the signal
Summary of the method: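 In this multiplexed HUVEC system, biomarker ELISA was performed after 24 h chemical exposure. Parallel SRB staining (TCA fixation, 560 nm) tracked cytotoxicity; DMSO served as baseline.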

[11] = read-out: Human Leukocyte Antigen - DR isotype (HLADR), HLA-DRA (gene 3122); experiment: BSK_BE3C_HLADR: BioMAP Diversity Plus: BE3C Assay for Human Leukocyte Antigen - DR isotype (HLADR) Biomarker Activity (AID 2283032); settings: primary human bronchial epithelial cells; actives raise or lower the signal
Summary of the method: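 Primary human bronchial epithelial cells (BE3C); 24 h chemical exposure; HLA-DR by ELISA; bidirectional curve fit vs DMSO baseline.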

[12] = read-out: Vascular cell adhesion molecule 1 (VCAM1), VCAM1 (gene 7412); experiment: BSK_4H_VCAM1: BioMAP Diversity Plus: 4H Assay for Vascular cell adhesion molecule 1 (VCAM1) Biomarker Activity (AID 2283033); settings: primary human endothelial cells (HUVEC); actives raise or lower the signal
Summary of the method: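 HUVEC, 24 h post-dose; VCAM-1 by ELISA. Bidirectional curve fit vs DMSO baseline. Parallel SRB total-protein stain (0.1% SRB after 10% TCA fixation, 560 nm) for cytotoxicity.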

[13] = read-out: Interferon-gamma inducible Protein 10 (IP10), CXCL10 (gene 3627); experiment: BSK_BE3C_IP10: BioMAP Diversity Plus: BE3C Assay for Interferon-gamma inducible Protein 10 (IP10) Biomarker Activity (AID 2283034); settings: primary human bronchial epithelial cells; actives raise or lower the signal
Summary of the method: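 ELISA readout of IP-10 in BE3C system: primary human bronchial epithelial cells, 24 h post-dosing; bidirectional curve fit vs DMSO baseline.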

[14] = read-out: Monokine induced gamma interferon (MIG), CXCL9 (gene 4283); experiment: BSK_BE3C_MIG: BioMAP Diversity Plus: BE3C Assay for Monokine induced gamma interferon (MIG) Biomarker Activity (AID 2283035); settings: primary human bronchial epithelial cells; actives raise or lower the signal
Summary of the method: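 hu bronchial epithelial 1° cells, 24 h cpd; MIG by ELISA; bidirectional fit, DMSO = baseline.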

[15] = read-out: Plasminogen activator inhibitor-1 (PAI1), SERPINE1 (gene 5054); experiment: BSK_BE3C_PAI1: BioMAP Diversity Plus: BE3C Assay for Plasminogen activator inhibitor-1 (PAI1) Biomarker Activity (AID 2283037); settings: primary human bronchial epithelial cells; actives raise or lower the signal
Summary of the method: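 ELISA read-out of PAI-1 from human bronchial epithelial primary cells, 24 h post-dosing; bidirectional curve fit vs DMSO baseline, gain or loss of signal scored.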

[16] = read-out: urokinase plasminogen activator (uPA), PLAU (gene 5328); experiment: BSK_BE3C_uPA: BioMAP Diversity Plus: BE3C Assay for urokinase plasminogen activator (uPA) Biomarker Activity (AID 2283038); settings: primary human bronchial epithelial cells; actives raise or lower the signal
Summary of the method: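 Using confluent primary human lung bronchial epithelial cultures, we dosed chemicals, waited 24 h, then ran a uPA ELISA, fitting bidirectionally against DMSO.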

[17] = read-out: Urokinase-type plasminogen activator receptor (uPAR), PLAUR (gene 5329); experiment: BSK_BE3C_uPAR: BioMAP Diversity Plus: BE3C Assay for Urokinase-type plasminogen activator receptor (uPAR) Biomarker Activity (AID 2283039); settings: primary human bronchial epithelial cells; actives raise or lower the signal
Summary of the method: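 ELISA readout of uPAR on human lung primary bronchial epithelial cells, 24 h post-dosing. Bidirectional curve fit relative to DMSO vehicle baseline; gain or loss of signal both scored.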

[18] = read-out: Pselectin, SELP (gene 6403); experiment: BSK_4H_Pselectin: BioMAP Diversity Plus: 4H Assay for Pselectin Biomarker Activity (AID 2283026); settings: primary human endothelial cells (HUVEC); actives raise or lower the signal
Summary of the method: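 HUVEC, 24 h chemical exposure; P-selectin read by ELISA. Bidirectional curve fit vs DMSO baseline; gain or loss of signal scored.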

Measured: AC50

Sequence of human Vitamin D Receptor (VDR), VDR (gene 7421) (P11473 whole entry, looked up): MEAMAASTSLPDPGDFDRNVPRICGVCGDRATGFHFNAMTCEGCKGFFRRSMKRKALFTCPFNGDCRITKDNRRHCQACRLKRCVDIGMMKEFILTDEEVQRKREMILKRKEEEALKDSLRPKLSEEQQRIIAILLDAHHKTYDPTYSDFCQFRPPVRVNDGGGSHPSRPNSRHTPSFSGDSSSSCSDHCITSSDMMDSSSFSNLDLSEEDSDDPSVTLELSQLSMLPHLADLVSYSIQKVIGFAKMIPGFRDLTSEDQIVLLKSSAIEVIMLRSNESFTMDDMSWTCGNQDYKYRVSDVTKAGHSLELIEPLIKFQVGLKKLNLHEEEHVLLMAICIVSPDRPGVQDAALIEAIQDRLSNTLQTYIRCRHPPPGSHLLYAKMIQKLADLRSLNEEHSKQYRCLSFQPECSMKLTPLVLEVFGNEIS

CCN(CCO)S(=O)(=O)C(F)(F)C(F)(F)C(F)(F)C(F)(F)C(F)(F)C(F)(F)C(F)(F)C(F)(F)F
active: [1] 13.7 µM | [4] 27.6 µM and 17.8 µM | [5] 4.15 µM | [6] 45.8 µM and 40.1 µM | [7] 44.5 µM and 37.2 µM | [8] 12.6 µM and 21.8 µM | [11] 43.7 µM and 27.7 µM | [12] 50.6 µM | [13] 35 µM and 14.4 µM | [14] 50.6 µM and 43.2 µM | [15] 30 µM and 15.4 µM | [16] 47.8 µM | [17] 46.4 µM and 36.9 µM
inactive: [1] | [2] | [3] | [5] | [9] | [10] | [12] | [16]

O=C(O)C(F)(F)C(F)(F)C(F)(F)OC(F)(C(F)(F)F)C(F)(F)F
active: [5] 37 µM
inactive: [1] | [2] | [3] | [4] | [5] | [18] | [6] | [7] | [8] | [9] | [10] | [11] | [12] | [13] | [15] | [16] | [17]

O=C(F)C1(F)C(F)(F)C(F)(F)C(F)(F)C(F)(F)C1(F)F
not listed: [14]
inactive: all other assays above

O=S(=O)(O)CCC(F)(F)C(F)(F)C(F)(F)C(F)(F)F
active: [1] 30 µM
inactive: [1] | [2] | [3] | [4] | [5] | [6] | [7] | [8] | [9] | [10] | [11] | [12] | [13] | [15] | [16] | [17]

O=C(O)CCC(F)(F)C(F)(F)C(F)(F)F
not listed: [14]
inactive: all other assays above

C=CC(=O)OCCC(F)(F)C(F)(F)C(F)(F)C(F)(F)F
inactive: [1] | [2] | [3] | [4] | [5] | [18] | [6] | [7] | [9] | [10] | [11] | [12] | [13] | [15] | [16] | [17]
active: [8] 6.34 µM and 21.1 µM | [12] 21.1 µM

From PubChem BioAssay (EPA / NIEHS)
